As a reminder, the inhibition is the change of the read-out against control, counted positive when it falls.

Hit rate of the full screen: of about 190,000 compounds, about 810 (0.43%) were called active. This is one part of a sample in which actives are shown more often than they occur. Values without a mark were called inactive. Rule as the data show it: active = inhibition above about 50%; inactive = the rest.

In this experiment the target is Mannose-6-phosphate isomerase (Homo sapiens) (UniProt P34949). The experiment is described as follows: MPI enzyme activity inhibition – biochemical, fluorescence intensity, coupled assay, primary screen (AID 1209).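 Also: plate controls were DMSO vehicle for no effect and wells lacking substrate for full effect.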 Conditions: purified PMI enzyme, at 20 µM, active compounds read high.
Sequence of Mannose-6-phosphate isomerase (Homo sapiens) (P34949 whole entry, looked up): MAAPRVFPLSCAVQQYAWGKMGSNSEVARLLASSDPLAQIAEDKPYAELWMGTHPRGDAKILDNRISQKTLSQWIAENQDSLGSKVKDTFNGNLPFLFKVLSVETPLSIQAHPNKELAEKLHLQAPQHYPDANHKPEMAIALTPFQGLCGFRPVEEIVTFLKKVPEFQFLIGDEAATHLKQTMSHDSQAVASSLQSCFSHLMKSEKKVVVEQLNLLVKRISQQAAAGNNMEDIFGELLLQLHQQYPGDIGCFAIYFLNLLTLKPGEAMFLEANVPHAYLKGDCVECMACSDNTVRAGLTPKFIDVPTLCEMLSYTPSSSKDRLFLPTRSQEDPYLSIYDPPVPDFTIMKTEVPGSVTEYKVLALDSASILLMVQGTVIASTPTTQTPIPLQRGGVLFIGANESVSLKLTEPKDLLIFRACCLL
As to `Cc1nc(SC(C(=O)c2ccccc2)c2ccccc2)n[nH]1` (stereo not given), the inhibition is 2%.

As to `Cc1cc(C)n2nc(C(=O)OCCOc3ccc(Br)cc3)nc2n1`, the inhibition was 7.1%.

Take `COC(=O)Cn1c(=O)n(CCc2ccccc2)c(=O)c2c3c(sc21)CCCC3`: the inhibition is 23%.

Take `C=CCn1c(SCC(=O)NC2CCS(=O)(=O)C2)nc2sc(CC)cc2c1=O` (stereo not given): the inhibition is -1.4%.

As for `COc1cc(C(=O)N/N=C(\C)c2ccc3c(c2)OCO3)cc(OC)c1OC`, the inhibition is 2.6%.

For `O=[N+]([O-])c1ccc2c(c1Nc1ccccc1)=NC1(CCCCC1)N=2`, the inhibition is 46.2%.

For `COc1ccccc1Sc1ccccc1/C=N/NC(N)=O`, the inhibition was 2.1%.

With `CCOc1ccc(-c2nn[nH]n2)cc1OCC`, the inhibition is -5.5%.

`COCc1cc(C)nc(N2CCNCC2)c1C#N`: the inhibition is -0.4%.

For `CCC(O)c1c(-c2ccccc2)nn(C)c1Cl` (stereo not given), the inhibition was 1.3%.

In the case of `CO[C@H]1C=CO[C@@]2(C)Oc3c(C)c(O)c4c(O)c(c(C=NN5CCN(C)CC5)c(O)c4c3C2=O)NC(=O)C(C)=CC=C[C@H](C)[C@H](O)[C@@H](C)[C@@H](O)[C@@H](C)[C@H](OC(C)=O)[C@@H]1C`, the inhibition is 7%.

Turning to `Cc1cc2nn(-c3cccc4ccccc34)nc2cc1NC(=O)c1cccs1`, the inhibition is 12.3%.

For `Cc1cc(C(=O)Nc2cccc3ccccc23)n(-c2ccccc2)n1`, the inhibition was -11.6%.

Turning to `O=C(CSc1ccccc1)Nc1nnc(COc2ccc(Cl)cc2)s1`, the inhibition is 71.7% (active).

Take `O=C1CSC(=Nc2ccccc2)N1Cc1ccccc1`: the inhibition is 6.4%.

As to `CCOC(=O)Cc1csc(NC(=O)C(C)(C)CC)n1`, the inhibition is -7.2%.

Consider `CC(=O)c1c(C)[nH]c(C(=O)OCC(=O)Nc2cc(Cl)ccc2[N+](=O)[O-])c1C`, for which the inhibition is 9.3%.

`O=C(O)C1Sc2[nH]c(=O)sc2C2c3cc(Cl)ccc3OC(=O)C12` (stereo not given): the inhibition is 50.4% (active).

With `COc1ccc(/C=C(\C#N)C(=O)OCC(=O)NC(=O)NCCC(C)C)cc1`, the inhibition is -4.9%.

Consider `COCC(C)N1C(=O)Cc2c1nc(N)c1c(N)nc(N3CCN(c4ccccc4F)CC3)c(C#N)c21` (stereo not given), for which the inhibition is 66.7% (active).

For the compound `Clc1ccc(/C=N/Nc2ccccn2)cc1`, the inhibition was -8.3%.

With `Nc1nnc(SCCOc2ccccc2)s1`, the inhibition was 1.7%.

On to `CC(=O)c1c(C(=O)O)[nH]c(C(=O)O)c1C`, for which the inhibition is 108% (active).

For `Cc1ccc(-n2c(N)c(C(=O)N3CCCCC3)sc2=S)cc1`, the inhibition was 22.6%.

`COc1ccc(C2CC(=O)N3CN(c4ccccc4F)CSC3=C2C#N)cc1OC` (stereo not given): the inhibition is 34.9%.

On to `O=C(CSc1nc2cc(Cl)ccc2s1)Nc1cccc(S(=O)(=O)N2CCOCC2)c1`, for which the inhibition was 15.2%.

For the compound `CC(C)(C)c1ccc(C(=O)CSc2n[nH]c(=O)[nH]c2=O)cc1`, the inhibition is -4.4%.

As for `Cc1ccc(S(=O)(=O)CCNC(=O)Cc2ccc(Cl)cc2)cc1`, the inhibition is 3.4%.

Take `Cc1ccc(CC2CC(=O)N(C(Cc3ccccc3)C(=O)O)C2=O)cc1` (stereo not given): the inhibition was 0.9%.

Take `CC1CN(S(=O)(=O)c2cccs2)CC(C)O1` (stereo not given): the inhibition is -2.4%.

Turning to `Cc1cc2n(n1)SC(Nc1ccc(F)cc1)N2` (stereo not given), the inhibition was 64.5% (active).

On to `O=C(NCc1ccc2c(c1)OCO2)c1ccc(N2CCCCCC2)c([N+](=O)[O-])c1`, for which the inhibition was 10.1%.

With `Cc1ccc(S(=O)(=O)/N=C(/c2ccc(F)cc2)N2CCCC2)cc1`, the inhibition is 7.2%.

As for `O=C(c1ccc(CS(=O)(=O)c2ccc(Br)cc2)o1)N1CCN(C2CCCCC2)CC1`, the inhibition was -9%.

Take `CCN1CCc2c(C#N)c(NCc3ccccc3)nc(NCCO)c2C1`: the inhibition is 52.6% (active).

Take `COCc1cc(CN2CCN(C)CC2)c(O)c2ncccc12`: the inhibition was 36.7%.

As to `Cc1cc(C)c2sc(N(CCCN(C)C)C(=O)COc3ccc(Cl)cc3)nc2c1`, the inhibition was 50.2% (active).

For the compound `Cc1cc(OCC(O)CN)ccc1Cl` (stereo not given), the inhibition is -8.6%.

As to `COc1cc(/C=N/Nc2ccc([N+](=O)[O-])cc2S(=O)(=O)N2CCOCC2)cc(OC)c1OC`, the inhibition was -6.8%.

Consider `Cc1c(N=C2C=CC(=O)c3ccccc32)c(=O)n(-c2ccccc2)n1C`, for which the inhibition is 55.2% (active).

For `Cc1ccc(Nc2nnns2)cc1`, the inhibition was 57.4% (active).

With `COc1ccc(N2CSC3=C(C#N)C(c4cc(OC)ccc4OC)CC(=O)N3C2)c(OC)c1` (stereo not given), the inhibition was 53.4% (active).

As for `Cc1ccccc1CN1N=C(/C=C/c2ccccc2)CCC1=O`, the inhibition was -3.6%.

In the case of `COC(=O)c1ccc(-n2c(C)cc(C(=O)COC(=O)CC3Sc4ccccc4NC3=O)c2C)cc1` (stereo not given), the inhibition was 3.1%.

Regarding `COc1cccc2cc(C(C)N(CCCN3CCOCC3)C(=S)Nc3cccc(C)c3)oc12` (stereo not given), the inhibition was 5.2%.

Take `CCOC(=O)c1sc(=S)n(-c2ccc(C)cc2)c1N`: the inhibition is 30.1%.

For `CC(=O)Nc1cccc(Oc2ncnc3scc(-c4ccc(C(C)C)cc4)c23)c1`, the inhibition is 12.9%.

`CN1CCc2nc(SCC(=O)Nc3ccc(OC(F)(F)F)cc3)c(C#N)c(-c3cccs3)c2C1`: the inhibition was 15.7%.

Consider `CCc1cc(C(=O)Cc2cnn(-c3ccccc3)c2)c(O)cc1O`, for which the inhibition was 11.4%.

Turning to `CN1CCC(N(C)C(=S)Nc2ccc(SC(F)F)cc2)CC1`, the inhibition was -2%.

For `COc1cc(/C=N/Nc2ccccn2)ccc1OCC(C)C`, the inhibition is -6.3%.

With `CCn1c(SCC(=O)c2ccc(CNC(C)=O)o2)nnc1-c1cccs1`, the inhibition is -9%.

Take `Cn1ccnc1SCC(=O)c1c[nH]c2ccccc12`: the inhibition was 4.5%.

Take `C[n+]1ccccc1C1CCCC/C1=N\NC(N)=S` (stereo not given): the inhibition is 64.5% (active).

On to `CC1=CC(C)(C)Nc2ccc(OC(=O)CN3C(=O)c4cccc5cccc(c45)C3=O)cc21`, for which the inhibition is 53.4% (active).

As to `Cc1nc2sc(C(c3cccs3)N3CCN(c4ccccc4)CC3)c(O)n2n1` (stereo not given), the inhibition is 4.2%.

As to `Cc1cc(C)n2cc(CSc3ccccn3)nc2n1`, the inhibition was -5.1%.

For the compound `O=C(CNC(=O)c1ccc(S(=O)(=O)N2CCCC2)cc1)N/N=C/c1ccc(Cl)cc1Cl`, the inhibition was 9.4%.

Turning to `NNC(=O)COc1ccc(F)cc1`, the inhibition was 15.9%.

Turning to `Cc1nn(C)c(C)c1N1C(=O)c2cccc3c(Br)ccc(c23)C1=O`, the inhibition was -0.5%.

For `Cc1ccc(NC(=S)N(CCCN2CCOCC2)Cc2ccco2)cc1`, the inhibition is -2%.

`CCOC(=O)c1ccc(N=c2scc(C)n2CC)cc1`: the inhibition was -8.8%.

As for `CCOC(=O)c1c2ccc(OCC(=O)NN)cc2n2ccccc12`, the inhibition was 81.3% (active).

For the compound `CC(C)CC(C(=O)Nc1ccc2c(c1)OCCO2)N1C(=O)c2ccccc2C1=O` (stereo not given), the inhibition is -13.9%.

As for `COc1ccccc1/C=N/NC(=O)COCC(=O)N/N=C/c1ccccc1OC`, the inhibition is 12.7%.

(Values after PubChem BioAssay AID1209 (Sanford-Burnham Center for Chemical Genomics, 2008).)
